Rab9 promoter act = activators of Rab9 promoter; Potency, µM (doses to about 9.22 µM), for inactives: at the top dose activation, negative = inhibition, most hits filed as activators; 2.8% of 320,000 active; Huh7 Rab9 promoter-luciferase reporter, luminescence, 24 h; also: % of control where 0% means no effect; nearly all actives have a fitted effect of over 60% in size
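Stable Rab9-luc Huh7, 1500 cells/well, 2 h settle; cmpd in DMSO, 24 h, 37 °C/5% CO2; luciferase reagent 10 min RT; luminescence.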
ELG1 DNA repair = blocks ELG1-dependent DNA repair in HEK293T cells. 2.3% of 330,000 active. HEK293T ELG1-luciferase reporter, luminescence, 16 h; DNA damage induced by 5-fluorouridine. AID 504467. Potency, µM (top dose mostly 46.1 µM), for the others: top-dose activity change, negative = inhibition, usual class: inhibitors; also: % is scaled to controls: 0 for no effect and ±100 for the full control effect; nearly all actives have a fitted effect of over 55% in size
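In this reporter screen, reduction of luminescence relative to DMSO vehicle indicated activity. Compounds and 5-fluorouridine were added together to 2,000 cells per well, incubated for 16 hr at 37 °C, then developed with ONE-Glo.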
FLuc counter = firefly luciferase modulation, counter-screen for miR-21 project. purified FLuc, Km substrates, luminescence inhibition. P08659. Potency, µM (doses to about 57.5 µM), for inactives: top-dose activity change, negative = inhibition, usual class: inhibitors. 6.9% of 360,000 active;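 also: plate controls were vehicle for no effect and reference inhibitor for full effect; nearly all actives have a fitted effect of over 55% in size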
Target sequence (P08659 whole entry, looked up): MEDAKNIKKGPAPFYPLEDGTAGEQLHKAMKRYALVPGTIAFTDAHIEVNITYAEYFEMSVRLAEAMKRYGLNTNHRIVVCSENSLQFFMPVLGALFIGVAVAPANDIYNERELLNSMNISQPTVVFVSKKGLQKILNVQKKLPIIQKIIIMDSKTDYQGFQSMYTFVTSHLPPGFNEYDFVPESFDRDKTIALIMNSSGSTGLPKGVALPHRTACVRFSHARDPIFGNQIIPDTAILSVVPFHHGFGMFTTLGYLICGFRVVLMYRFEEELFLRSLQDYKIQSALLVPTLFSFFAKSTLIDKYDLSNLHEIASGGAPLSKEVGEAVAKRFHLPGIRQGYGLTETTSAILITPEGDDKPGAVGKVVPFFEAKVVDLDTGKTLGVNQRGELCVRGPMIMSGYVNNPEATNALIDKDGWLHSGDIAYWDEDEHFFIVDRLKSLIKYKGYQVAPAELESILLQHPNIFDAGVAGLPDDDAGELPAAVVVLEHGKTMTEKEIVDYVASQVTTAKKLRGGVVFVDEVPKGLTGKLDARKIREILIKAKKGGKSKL
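Biochemical qHTS of compounds, final roughly 60 µM downward over six points, against 10 nM purified firefly luciferase using Km concentrations of substrates (10 uM D-luciferin, 10 uM ATP) in Tris acetate pH 7.5 buffer; luminescence output.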
SMN2 splice enh = increases expression of the SMN2 splice variant; HEK293 SMN2-luciferase splicing reporter, luminescence, 30-36 h; AID 1458; Potency, µM (highest dose often 46.1 µM), for the others: at the highest dose activity change, positive = activation, hits mostly activators; 2.8% of 210,000 active; also: % of control where 0% means no effect; nearly all actives have a fitted effect of over 55% in size
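qHTS luciferase splicing reporter: luminescence rises when SMN2 exon 7 is included in transfected HEK293 cells. Compound exposure lasted 30-36 h at 37C, with 4.5 mM final sodium butyrate as control, followed by a ONE-Glo read.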
ELG1 genotoxic = genotoxicity induction in ELG1-luciferase HEK293T cells; Potency, µM (series often up to 46 µM), for the others: at the top dose activity change, positive = activation, usual class: activators; HEK293T ELG1-luciferase reporter, luminescence, 16 h; 1.3% of 330,000 active; also: % of control where 0% means no effect; nearly all actives have a fitted effect of over 60% in size
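Cells (2,000/well) expressing the ELG1-luciferase fusion are dosed by pin tool and kept 16 hr at 37 °C, 5% CO2. Signal comes from ONE-Glo luciferase reagent after 30 min at room temperature.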
NPC1 promoter act = NPC1 promoter activation. 2.4% of 320,000 active. Potency, µM (highest dose often 9.22 µM), inactives show at the top dose activation, actives largely listed as activators. AID 485313. Huh7 NPC1 promoter luciferase reporter, 24 h; also: % of control where 0% means no effect; nearly all actives have a fitted effect of over 60% in size
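Luminescence from an NPC1 promoter-driven luciferase reporter in stably transfected Huh7 cells was measured after 24 h compound treatment at 37 °C, followed by 10 min ambient incubation with luciferase detection reagent.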
Active calls of the source: *; ? = inconclusive; / = no result given; [ ] = remark or other dose. The list is not random: actives were taken first. Their share in the collection is about 9.3%. Calls follow the shape of the dose curve; as a rule, active = well fitted curve in the direction sought with a large enough effect; inconclusive = small, poorly fitted or top-dose-only effect, or another doubt; inactive = no such curve, though single readings can be large; an effect the other way counts as inactive or inconclusive. Potency is read from the fitted curve at half-maximal effect.

SMILES	Rab9 promoter act	ELG1 DNA repair	FLuc counter	SMN2 splice enh	ELG1 genotoxic	NPC1 promoter act
Oc1ccc(Br)cc1-c1cc(-c2ccccc2)n[nH]1	-3%	-2%	-16%	-20%	-2%	-5%
Cc1ccc(-n2c(C)cc(-c3csc(N)n3)c2C)cc1	0%	28%	11µM*	0%	2%	9%
Cc1ccc(OCC(=O)NNc2c3ccccc3nc3ccccc23)cc1	-18%	?	-11%	-61%	-16%	-19%
COc1ccc(-c2ccc(=O)n(CC(=O)Nc3ccc(C)cc3C)n2)cc1	/	/	-2%	/	/	/
N#C/C(=C\c1ccc(-c2ccc(C(=O)O)cc2)o1)C(=O)Nc1ccccc1C(=O)O	/	/	13µM*	-5%	/	/
CC(=O)c1ccc(N2CCN(C(=O)CCCn3c(=O)[nH]c4ccc(Br)cc4c3=O)CC2)cc1	-3%	18µM*	2%	-73%	-14%	-6%
Nn1c(SCc2ccccc2)nc2c(cnn2-c2ccccc2)c1=O	3.2µM*	?	11µM*	13µM*	?	?
c1ccc2c(c1)CCN(C1=Nc3cccc4cccc1c34)C2	2.8µM*	?	6.7µM*	16µM*	6%	22%
O=C(c1cc2cc(Br)ccc2o1)N1CCCC1	?	?	?	26%	?	?
CC(NC(=O)CCl)c1ccccc1Br (configuration not stated)	-11%	?	5%	/	-2%	-14%
O=C(Nc1nnc(Cc2ccccc2)s1)c1ccco1	?	?	17µM*	?	16µM*	?
COC(=O)c1ccc(NC(=O)Nc2cccc(F)c2)cc1	1.8µM*	?	4.8µM*	/	7%	?
COc1ccc([C@@]2(O)c3c(ccc(CC=C(C)C)c3O)NC(=O)[C@@H]2OC)cc1	1%	-8%	1%	/	-2%	-7%
N#C/C(=C\c1cccs1)C(=O)c1ccccc1Cl	-6%	?	21µM*	/	-10%	2%
COc1cc(Cl)ccc1OCc1cc(C(=O)N2CCC(N(C)C)C2)no1 (configuration not stated)	-3%	15%	-17%	/	4%	1%
CN(c1ccccc1)S(=O)(=O)c1ccc(Cl)c(C(=O)Nc2nc3ccccc3[nH]2)c1	-1%	23µM*	0%	-50%	-13%	-1%
CCOc1nc(C)ccc1-c1noc(-c2ccccc2OC)n1	7%	?	24µM*	-8%	2%	9%
Cc1c(C(=O)NCc2ccc(Cl)cc2)oc2ccc3c(c12)C(=O)CC(C)(C)O3	/	/	?	26%	/	/
O=C(Nc1nc2ccccc2[nH]1)C1CCC1	2.8µM*	?	17µM*	13µM*	?	?
O=C1/C(=C/c2cccs2)Sc2ccccc21	?	?	1.1µM*	?	?	14%
N/C(=N\OC(=O)c1cccc(C(F)(F)F)c1)c1cnccn1	17%	?	?	/	?	21%
CCc1ccc(OCC(=O)Nc2cc3oc4ccccc4c3cc2OC)c(Br)c1	/	/	-3%	-1%	/	/
CCN(CC)c1ncnc2c1cnn2Cc1ccc(C)cc1	-5%[1.84 µM]	1%	5%	/	-1%	2%
O=S1(=O)OC(c2ccc(O)cc2)(c2ccc(O)cc2)c2ccccc21	/	/	/	9%[9.22 µM]	/	/
Cc1ccc(OCc2ccc(C(=O)O)o2)c([N+](=O)[O-])c1	?	?	27µM*	?	6%	?
SMILES	Rab9 promoter act	ELG1 DNA repair	FLuc counter	SMN2 splice enh	ELG1 genotoxic	NPC1 promoter act
Fc1c(CSC(=S)N2CCOCC2)cccc1CSC(=S)N1CCOCC1	-9%	23µM*	-3%	/	-6%	-2%
O=C(CSc1nnc(NC(=O)c2ccco2)s1)NCc1ccc2c(c1)OCO2	-8%	5%	?	10%	-2%	-5%
O=C(Nc1cccc([N+](=O)[O-])c1)Nc1cccs1	9%	-27%	27µM*	-19%	-8%	10%
CCC(Sc1nc2nccnc2c(=O)n1Cc1ccc(C)cc1)C(=O)NC1CCCCC1 (configuration not stated)	/	/	0%	/	/	/
Cc1ccc(NC(=O)c2ccc3c(c2)OCO3)cc1Cl	0.79µM*	?	2.7µM*	/	?	0.56µM*
COc1ccc(/C=C/c2nnc(NC(C)=O)s2)cc1	0.13µM*	?	1.9µM*	/	2.3µM*	1.1µM*
CCn1c(=S)[nH]c2cc(S(=O)(=O)N3CCCCC3)ccc21	-4%	?	7%	/	9.2µM*	-3%
CC(C)c1ccc(/C=C2\SC(=S)N(CCC(=O)NCCCn3ccnc3)C2=O)cc1	-39%	?	2.4µM*	/	2%	-7%
COc1ccc(OC)c(NC(=O)C(=O)c2cn(CC(=O)N3CCCC3)c3ccccc23)c1	-6%	12µM*	1%	/	-14%	-8%
COc1ccc(C)cc1-n1nnnc1SCc1csc(C)n1	?	16%	2%	-10%	1%	16%
C=CCn1c(=O)c2c(nc3n2CCCN3Cc2ccccc2)n(C)c1=O	-1%	6%	0%	/	0%	2%
CC(C)(CO)CNC(=O)CCc1nnc(CCCc2ccccc2)o1	12%	?	-15%	/	4%	-1%
Cc1cc(Cl)ccc1NC(=O)C1CCN(S(=O)(=O)c2ccc3[nH]c(=O)ccc3c2)CC1	/	/	-3%	/	/	/
CCc1nc2nc(C)c(NS(=O)(=O)c3ccc(Cl)cc3)c(=O)n2[nH]1	3%	-3%	1%	/	-2%	-1%
CCn1c(SCc2ccc(F)cc2Cl)nc(=O)c2c(C(=O)OC)cc(C3CC3)nc21	/	/	-16%	/	/	/
O=C(O)c1cc(-c2ccc3cc4c(cc3c2)OCO4)nc2ccccc12	/	/	/	3.5µM*	/	/
COc1ccccc1N1CCN(c2ccc3ccccc3n2)CC1	0.32µM*	?	0.95µM*	/	?	0.32µM*
CCCOc1cccc(-c2nnc(NC(=O)c3ccco3)s2)c1	20%	17%	27µM*	/	?	-6%
Cc1ccc(S(=O)(=O)CCC(=O)OCc2cc(C)ccc2C)cc1	-2%	16%	1%	/	-11%	0%
CCOC(=O)Cc1ccc2sc(-c3ccccc3)nc2c1	1.6µM*	?	0.48µM*	16µM*	6.5µM*	3.2µM*
CN(C)S(=O)(=O)c1cccc(NC(=O)COC(=O)/C=C/c2ccco2)c1	2%	?	?	2%	1%	-8%
CCc1ccc2oc(-c3cc(N=Cc4cccc(OC)c4O)ccc3O)nc2c1	4µM*	?	0.43µM*	14µM*	?	4.5µM*

Screening results deposited in PubChem by National Center for Advancing Translational Sciences (NCATS).
